# In the supplement of paper PMC4466140:
# Assays:
# Assay in all cases: SPOT peptide array binding signal intensity (averaged, normalized) (arbitrary units (background-subtracted, floor 0; scale differs between SH3 domains)); higher = stronger binding of the SH3 domain to the peptide
# SpBzz1-D2 = target: SpBzz1-D2
# How it was run: (§1)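 Peptides were synthetic 15-mers on cellulose membranes, with every cysteine replaced by serine. They were incubated overnight at 4°C with GST-SH3 domains from four yeast species at 10 μg/ml in TBS-based blocking buffer. Binding signal, the replicate-averaged normalized and background-subtracted spot intensity, is in arbitrary units that differ between domains.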
# SpCyk3 = target: SpCyk3
# How it was run: as §1
# SpHof1 = target: SpHof1
# How it was run: as §1
# SpHof1-2 = target: SpHof1-2
# How it was run: as §1
# SpHof1-3 = target: SpHof1-3
# How it was run: as §1
# SpHse1 = target: SpHse1
# How it was run: as §1
# SpLsb1 = target: SpLsb1
# How it was run: as §1
# SpLsb4 = target: SpLsb4
# How it was run: as §1
# SpMyo1 = target: SpMyo1
# How it was run: as §1
# SpNbp2 = target: SpNbp2
# How it was run: as §1
# SpPex13 = target: SpPex13
# How it was run: as §1
# SpRvs167 = target: SpRvs167
# How it was run: as §1
# SpSla1-D1-D2 = target: SpSla1-D1-D2
# How it was run: as §1
# SpSla1-D3 = target: SpSla1-D3
# How it was run: as §1
binder,measurement,setting,value
TTAPALPSLPPPPLL,SPOT peptide array binding signal intensity,SpBzz1-D2,≤ 0
same,SPOT peptide array binding signal intensity,SpCyk3,1
same,SPOT peptide array binding signal intensity,SpHof1,≤ 0
same,SPOT peptide array binding signal intensity,SpHof1-2,39.8
same,SPOT peptide array binding signal intensity,SpHof1-3,≤ 0
same,SPOT peptide array binding signal intensity,SpHse1,≤ 0
same,SPOT peptide array binding signal intensity,SpLsb1,≤ 0
same,SPOT peptide array binding signal intensity,SpLsb4,≤ 0
same,SPOT peptide array binding signal intensity,SpMyo1,1940
same,SPOT peptide array binding signal intensity,SpNbp2,≤ 0
same,SPOT peptide array binding signal intensity,SpPex13,11
same,SPOT peptide array binding signal intensity,SpRvs167,≤ 0
same,SPOT peptide array binding signal intensity,SpSla1-D1-D2,4
same,SPOT peptide array binding signal intensity,SpSla1-D3,2
